Screens as filed in PubChem BioAssay.
Compounds with a hit are over-represented: about 1.4% of the library has one in this group of screens.
CCHFV vOTU inh: CCHFV vOTU protease inhibition; Pep-AMC fluorescence; inhibition, % at 11.5 µM; hit rate 0.55% among 370,000; AID 651958; in the data active means inhibition above about 30%; further: 0% = vehicle wells with enzyme and 100% = no enzyme wells
MazF activator: activators of E. coli MazEF toxin-antitoxin RNase; P0AE70; FAM/BHQ RNA-DNA oligo cleavage fluorescence, 5 h; activation, % at 20 µM; hit rate 0.32% among 350,000; in the data active means activation above about 50%
Target sequence (P0AE70 whole entry, looked up): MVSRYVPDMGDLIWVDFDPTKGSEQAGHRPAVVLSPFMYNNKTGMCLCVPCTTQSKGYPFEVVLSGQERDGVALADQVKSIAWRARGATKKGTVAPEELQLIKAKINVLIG
BJeLR lethal: kills HRASV12-expressing BJeLR cells | BJeLR (HRASV12) viability, CellTiter-Glo ATP luminescence, 48 h | inhibition, % (concentration not given with the values) | hit rate 0.17% among 300,000 | AID 1554; in the data active means inhibition above about 50%
VHR inh abs: blocks human VHR1 dual specificity phosphatase | inhibition, % at 13.3 µM | recombinant VHR phosphatase, pNPP absorbance | hit rate 0.52% among 290,000 | P51452; in the data active means inhibition above about 50%
Target sequence (P51452 whole entry, looked up): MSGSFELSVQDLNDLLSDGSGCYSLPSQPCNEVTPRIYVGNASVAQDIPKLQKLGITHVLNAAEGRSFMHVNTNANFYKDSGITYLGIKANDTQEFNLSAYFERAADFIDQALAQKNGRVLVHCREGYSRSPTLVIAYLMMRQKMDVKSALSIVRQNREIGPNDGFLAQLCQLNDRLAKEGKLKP
3CLpro inhibitor: SARS-CoV 3CLpro protease inhibition. P0C6X7. hit rate 0.14% among 290,000. AID 1706. recombinant SARS-CoV 3CLpro, quenched FRET peptide cleavage. inhibition, % at 6 µM; in the data active means inhibition above about 12%
Active calls of the source: *.

Screening COc1ccc2nc3cc(Cl)ccc3c(C#N)c2c1 returned CCHFV vOTU inh -3, MazF activator 142*, BJeLR lethal 2, VHR inh abs 16 and 3CLpro inhibitor 1.
`CCOc1ccccc1NC1=NCC(=O)N1Cc1ccc(F)cc1` gave CCHFV vOTU inh 5, MazF activator 4, BJeLR lethal -7, VHR inh abs 53* and 3CLpro inhibitor -2.
Screening Cc1ccc(C)c(NC(=O)Cn2nnc(-c3ccncc3)n2)c1 returned CCHFV vOTU inh 0.
Screening COc1ccc2oc(C(=O)NCC3CCCO3)c(C)c2c1 (stereo not drawn) returned CCHFV vOTU inh -1, MazF activator -1, BJeLR lethal -1, VHR inh abs 52* and 3CLpro inhibitor -6.
Screening CSc1ccccc1NC(=O)Nc1ccc(F)c(Cl)c1 returned CCHFV vOTU inh 12, MazF activator 0, BJeLR lethal -3, VHR inh abs 29 and 3CLpro inhibitor 0.
`Cc1cc(F)cc(-c2cc(C(=O)NCc3ccccc3)[nH]n2)c1` gave CCHFV vOTU inh 6.
For Cc1nc(C)c(C(=O)N(c2ccc(F)cc2)C(C(=O)NCC2CCCO2)c2ccccc2)s1 (stereo not drawn) the results were CCHFV vOTU inh 4, MazF activator 1, BJeLR lethal 3, VHR inh abs 1 and 3CLpro inhibitor -2.
Screening CC1=NN(c2ccccc2)C(=O)/C1=C\C=C\c1ccccc1 returned CCHFV vOTU inh -5, MazF activator 13, BJeLR lethal 20, VHR inh abs 8 and 3CLpro inhibitor 5.
`Cc1ccc(NC(=O)C2CCCN(S(=O)(=O)c3ccc4c(c3)oc(=O)n4C)C2)nc1` (stereo not drawn) gave CCHFV vOTU inh 30*, MazF activator 6, BJeLR lethal 7, VHR inh abs 28 and 3CLpro inhibitor -5.
Screening O=C(O)c1cccc(Cn2c(Cl)c(/C=N/NC(=O)c3ccccc3)sc2=O)c1 returned CCHFV vOTU inh 8, MazF activator 3, BJeLR lethal 7, VHR inh abs 20 and 3CLpro inhibitor 2.
`COc1cc(/C=C/C(=O)N2C(=O)c3cccc(N)c3C2=O)cc(OC)c1OC` gave CCHFV vOTU inh -2, MazF activator -12, BJeLR lethal -1, VHR inh abs 55* and 3CLpro inhibitor 7.
For O=C(OCC(=O)N1CCCc2ccccc21)c1ccc(Br)o1 the results were CCHFV vOTU inh 6, MazF activator 2, BJeLR lethal 6, VHR inh abs 6 and 3CLpro inhibitor -3.
For Cc1ccc(OCc2nnc(SCC(=O)Nc3ccccc3-c3ccccc3)n2Cc2ccco2)cc1 the results were CCHFV vOTU inh 10.
`C=CCCC1(CCC)C(=O)/C(=C(\O)c2ccccc2)C(=O)C(CCC)=C1OC` (stereo not drawn) gave CCHFV vOTU inh 7.
For Cc1ccc(NC(=O)CCS(=O)(=O)c2ccccc2)c(C)c1 the results were CCHFV vOTU inh 1.
CC(C)(C)c1ccc(Cn2nnc3c(=O)[nH]c(C4CCN(C(=O)Cc5cccs5)CC4)nc32)cc1 was read as CCHFV vOTU inh 18, MazF activator -4, BJeLR lethal 7, VHR inh abs 32 and 3CLpro inhibitor 7.
`COc1ccc(-c2cc(-c3ccccc3)nc(NN)n2)cc1OC` gave CCHFV vOTU inh 0, MazF activator 14, BJeLR lethal 0, VHR inh abs 54* and 3CLpro inhibitor -2.
Screening CC(Sc1ncnc2sccc12)C(=O)Nc1ccc(C(N)=O)cc1 (stereo not drawn) returned CCHFV vOTU inh 0, MazF activator 54*, BJeLR lethal 1, VHR inh abs 4 and 3CLpro inhibitor 0.
`Cc1cccc(N2C(=O)NC(=O)/C(=C/c3cc4c(cc3[N+](=O)[O-])OCO4)C2=O)c1` gave CCHFV vOTU inh -15, MazF activator 537*, BJeLR lethal 3, VHR inh abs 12 and 3CLpro inhibitor 4.
For CCC(C(=O)NCCCN1CC(C)CC(C)C1)n1ncn2c(cc3occc32)c1=O (stereo not drawn) the results were CCHFV vOTU inh -5, MazF activator 8, BJeLR lethal 5, VHR inh abs 58* and 3CLpro inhibitor -3.
`CCCCN(CC)CCNC(=O)c1ccc2c(Cl)c3c(nc2c1)CCC3` gave CCHFV vOTU inh -10, MazF activator 14, BJeLR lethal 10, VHR inh abs 57* and 3CLpro inhibitor -7.
N#CC1(C#N)CC(C=O)=C(N)C1(C#N)CC(=O)c1ccc(F)cc1 (stereo not drawn) was read as CCHFV vOTU inh 7, MazF activator 154*, BJeLR lethal 3, VHR inh abs 21 and 3CLpro inhibitor -4.
